Assay in all cases: PBM binding z-score (relative to random genomic background probes); higher = stronger binding; sequences stand for … in GC…GCGATTGACAGCGTAGAATGAAGG
Assay [1] relates to FXR:RXRa (NR concentration 270 nM, RXRa partner concentration 90 nM). In outline: (§1)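 Ligand-free nuclear receptor dimers were applied to custom Agilent 4×180K protein-binding microarrays whose double-stranded probes carried direct-repeat seeds, single-nucleotide variants, half-site ablations and random human genomic background sequences in 34-nt variable regions. Incubation lasted 1 h. Binding z-scores were computed against the random background probes from regression-normalized fluorescence.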

The subject of assay [2] is LXRa:RXRa (NR concentration 270 nM, RXRa partner concentration 90 nM). In outline:
as §1

The subject of assay [3] is LXRa homodimer (NR concentration 270 nM). In outline:
as §1

Assay [4] has as its system LXRb:RXRa (NR concentration 270 nM, RXRa partner concentration 90 nM). In outline: as §1
For assay [5], the system named is LXRb homodimer (NR concentration 270 nM). The gist of the method:
as §1

In assay [6] the test system is PPARa:RXRa (NR concentration 270 nM, RXRa partner concentration 90 nM). The gist of the method:
as §1

The subject of assay [7] is PPARg:RXRa (NR concentration 180 nM, RXRa partner concentration 90 nM). In outline: as §1
The test system of assay [8] is PPARg:RXRa 270nM:90nM, anti-RXR (NR concentration 270 nM, RXRa partner concentration 90 nM). In outline:
as §1

Assay [9] relates to PPARg:RXRa 30nM:10nM, anti-RXR (NR concentration 30 nM, RXRa partner concentration 10 nM). In outline: as §1
The subject of assay [10] is PPARg:RXRa 90nM:30nM, anti-RXR (NR concentration 90 nM, RXRa partner concentration 30 nM). The gist of the method:
as §1

Assay [11] deals with PPARg:RXRa DBDmut IVT, anti-RXR (DBD mutation: RXRa K156A/R161A, NR concentration 270 nM, RXRa partner concentration 90 nM). In outline: as §1
The test system of assay [12] is PPARg:RXRa IVT, anti-PPARg (NR concentration 270 nM, RXRa partner concentration 90 nM). In outline: as §1
Assay [13] has as its system PPARg DBDmut:RXRa IVT, anti-PPARg (DBD mutation: PPARg1 K132A/R137A, NR concentration 270 nM, RXRa partner concentration 90 nM). The gist of the method:
as §1

The subject of assay [14] is PPARg DBDmut IVT, anti-PPARg (DBD mutation: PPARg1 K132A/R137A, NR concentration 270 nM). In outline:
as §1

In assay [15] the test system is PPARg homodimer (NR concentration 180 nM). In outline:
as §1

Assay [16] concerns PXR:RXRa (NR concentration 270 nM, RXRa partner concentration 90 nM). The gist of the method:
as §1

In assay [17] the test system is PXR homodimer (NR concentration 270 nM). The gist of the method: as §1
The test system of assay [18] is RARa:RXR (NR concentration 270 nM, RXRa partner concentration 90 nM). In outline:
as §1

Assay [19] concerns RARa homodimer (NR concentration 270 nM). In outline: as §1
Assay [20] relates to RARb:RXRa (NR concentration 270 nM, RXRa partner concentration 90 nM). The gist of the method:
as §1

With CCGACTGGGGCATAGGGTTACCATAAGCCAGCCC, the PBM binding z-score in assay [1] was 0.216; in [2] it was 1.62; in assay [3] it was -0.605; in assay [4], 0.389; in assay [5], -0.905; in assay [6], 2.07. Also, the PBM binding z-score is 3.45 in assay [7]; 4.29 in assay [8]; 2.36 in [9]; 4 in assay [10]; 2.48 in assay [11]; 3.41 in assay [12]. Also, the PBM binding z-score in [13] was -0.334; in assay [14], -1.39; in assay [15] it was 0.589; in [16] it was 0.141; in assay [17], -0.597; in assay [18] it was 0.817. For the same sequence, the values for the PBM binding z-score in [19] and in [20] were -1.05 and 1.25, respectively.

On to CCTACTAGTTGACCATAAGGGCAACCGAAGCTCG, for which the PBM binding z-score in assay [1] was determined as 0.832; in assay [2], 0.281; in assay [3], 0.276; in assay [4], 0.306; in [5], 0.518; in assay [6], 0.516. Moreover, the PBM binding z-score in assay [7] was 0.418; in [8], 0.311; in assay [9], -0.164; in assay [10], 0.0805; in [11], 0.2; in [12] it was 0.479. In addition, the PBM binding z-score is 0.235 in assay [13]; -0.627 in [14]; 1.22 in assay [15]; 0.406 in [16]; 0.317 in assay [17]; 0.81 in assay [18]. Also, the PBM binding z-score in assay [19] worked out at 1.01; in assay [20], 1.39.

Regarding CGTTCAAGGTCAGAGAGGTCAGTGAATGCCGAGT, the PBM binding z-score in assay [1] was 6.69; in assay [2], 5.26; in assay [3] it was 3.71; in assay [4], 4.58; in [5], 0.61; in assay [6], 5.27. In addition, the PBM binding z-score worked out at 4.38 in assay [7]; 4.69 in assay [8]; 1.58 in assay [9]; 3.31 in [10]; 3.67 in assay [11]; 4.41 in assay [12]. Further, the PBM binding z-score worked out at 1.75 in assay [13]; 1.56 in [14]; 5.16 in assay [15]; 6.25 in assay [16]; 12.2 in assay [17]; 5.57 in [18]. The values for the PBM binding z-score in assay [19] and in assay [20] were 2.45 and 5.45, respectively.

For CAAACTAGGTCACAGAGGTGAAAGTCCGTGCGTA, the PBM binding z-score in assay [1] came out at 5.7; in assay [2] it was 4.38; in assay [3] it was 0.932; in [4] it was 3.33; in assay [5], 0.56; in assay [6], 5.82. Also, the PBM binding z-score was 9.16 in [7]; 7.57 in assay [8]; 5.73 in [9]; 7.6 in assay [10]; 8.61 in assay [11]; 8.94 in assay [12]. The PBM binding z-score amounted to 5.86 in [13]; 4.85 in [14]; 2.36 in assay [15]; 3.51 in assay [16]; 0.909 in [17]; 4.08 in assay [18]. The PBM binding z-score worked out at 0.879 in assay [19] and 4.42 in assay [20].

On to ACTATTAGTTGAGATGAGGGCAACCGATAGGTTG, for which the PBM binding z-score in assay [1] is 1.23; in assay [2] it was 0.291; in [3], 0.338; in assay [4] it was 0.212; in assay [5], 0.0544; in assay [6], 0.427. Also, the PBM binding z-score in [7] is 0.607; in assay [8], 0.07; in [9], 0.15; in assay [10] it was 0.083; in assay [11], 0.105; in [12] it was 0.33. The PBM binding z-score in assay [13] is 1.25; in [14], 0.632; in assay [15], 0.972; in [16], 1.35; in assay [17], 0.727; in assay [18], 0.676. Further, the values for the PBM binding z-score in assay [19] and in assay [20] were 1.33 and 1.22, respectively.

In the case of TGTCAAAGTTCAAGGGTAACGTAAGTATCCACAC, the PBM binding z-score in assay [1] was 6.24; in [2], 6.1; in assay [3], 3.43; in assay [4], 3.73; in assay [5] it was 0.957; in assay [6] it was 5.25. For the same sequence, the PBM binding z-score in [7] was 8.36; in [8] it was 7.5; in [9], 5.26; in [10], 7.05; in assay [11] it was -0.0175; in [12], 4.63. In addition, the PBM binding z-score in assay [13] was found to be 1.78; in [14], 1.04; in [15], 2.41; in assay [16], 4.83; in assay [17], 2.3; in assay [18] it was 4.95. Besides, the PBM binding z-score is 0.926 in [19] and 5.05 in assay [20].

As to CTTCAAAGTTCAACTAAGGTAACGTAAAGCACGC, the PBM binding z-score came to 7.28 in assay [1]; 6.39 in assay [2]; 5.24 in assay [3]; 4.06 in assay [4]; 2.56 in assay [5]; 5.12 in [6]. The PBM binding z-score in assay [7] was found to be 3.32; in assay [8], 4.03; in [9] it was 1.49; in [10], 3.06; in [11], 0.299; in assay [12], 1.44. The PBM binding z-score in assay [13] was determined as 1.35; in assay [14], 1.17; in assay [15], 3.47; in assay [16], 5.58; in assay [17], 4.16; in [18], 4.32. For the same sequence, the PBM binding z-score in [19] came out at 2.15; in assay [20], 5.19.

The values are drawn from the supplement of paper PMC6555819.
